The text below walks through data of PubChem BioAssay AID1259415 (National Center for Advancing Translational Sciences (NCATS), 2018).

In all, about 410,000 compounds went through this assay and about 18,000 (4.4%) were called active. Inconclusive results (about 7%) are left out. No stated cut-off is given here; in the data, active means activity change below about -60%; inconclusive means no clear call, values can overlap the other calls; inactive means above about -39%. Shown is part of a subset that was picked to be rich in actives.
On the % scale 0 is the no-effect control and ±100 the full control effect.

The assay can be described thus: qHTS Assay for inhibitors of the human cytomegalovirus (HCMV). Conditions: HFF cells, HCMV-luciferase reporter, 72 h; at 57.5 µM; active compounds read low. From the text:
NCGC Assay Overview: Infection with human cytomegalovirus (HCMV) continues to pose significant threats for pregnant women and immunocompromised hosts. HCMV causes serious morbidity and mortality in transplant recipients, and congenital HCMV is the leading infectious cause of mental retardation and deafness in children. In the 1990s, the annual costs associated with the disease burden of congenital CMV were estimated at around $2 billion. A HCMV vaccine is not available yet and HCMV therapies result in intolerable side effects and emergence of drug resistant viruses. […] Towards this goal we have developed and characterized a luciferase HCMV reporter that was initially used in 96 well plates and then optimized to 1536-well plates for utilization in screening of the MLSMR collection, the NGCG diversity collection and the NCGC Pharmaceutical Collection of approved and investigational drugs.
NCGC Assay Protocol Summary:
This is a cell-based assay for HCMV inhibition in HFFs cells. The screening used 2 compound doses and the HCMV-luciferase at MOI of 1 PFU/cell. Cells were treated and infected with HCMV. At 72 h post infection cell lysates were collected and luciferase activity was determined using the Glomax-Multi + Detection System (Promega, Madison, WI). Data were normalized to the controls for basal activity (buffer only) and known HCMV inhibitors Salinmoycin.
1536-well assay protocol for the assay:
(1) Add 3 ul CMV/HFF cell culture. 1000 cells/well in DMEM nirmal media.
(2) Incubate 16 hr at 37C.
(3) Add 23 nl control compound, 10uM of Salinomycin.
(4) Add 23 nl compounds in DMSO solution.
(5) Add 3 ul CMV suspension. Final 1 puf/ul, Virus stock 2000pfu/ul
(6) Incubate 72 hrs at 37C.
(7) Add 4 ul OneGlo Luc Reagent.
(8) Incubate 5 min at room temperature.
(In general: qHTS replaces the single test concentration by a dilution series.)
`Cn1c(SCC(=O)N2CCCc3ccccc32)nc2ccccc2c1=O`: the activity change, negative = inhibition was -79.6% (active).

As for `O=C(c1ccc(N2CCOCC2)c([N+](=O)[O-])c1)N1CCN(c2ccccc2F)CC1`, the activity change, negative = inhibition is -77.5% (active).

For the molecule `O=c1oc2ccccc2cc1-c1csc(Nc2ccc(O)cc2)n1`, the activity change, negative = inhibition was -87.2% (active).

Take `Nc1nonc1-n1nnc(C(=O)N/N=C/c2cc(Br)ccc2O)c1CSC1=NCCS1`: the activity change, negative = inhibition was -103% (active).

In the case of `O=C1C=C(c2cccc(Cl)c2O)C[C@@H](c2ccc(F)cc2)C1`, the activity change, negative = inhibition was 15.9% (inactive).

For `C=CCN(c1ccc(C(=O)Nc2cc(C)cc(C)c2)cc1)S(C)(=O)=O`, the activity change, negative = inhibition was -28.7% (inactive).

For the molecule `CCOc1ccc(-c2nonc2NC(=O)c2oc3ccc(C)cc3c2C)cc1OCC`, the activity change, negative = inhibition is 5.37% (inactive).

As to `CC(=O)c1c(C)oc2ccc(NS(=O)(=O)c3ccccc3)cc12`, the activity change, negative = inhibition was -24.7% (inactive).

Take `COc1cccc2cc(-c3nc(Cl)c4c5c(sc4n3)CC(C)CC5)c(=O)oc12` (stereo not given): the activity change, negative = inhibition is 7.76% (inactive).

`O=C(NCc1ccccc1)c1cc(-c2cccc(Cl)c2)on1`: the activity change, negative = inhibition is 21.7% (inactive).

For the molecule `CCOc1ccc(-n2c(C)nc3c(cnn3-c3ccc(C)cc3)c2=O)cc1`, the activity change, negative = inhibition is -26.3% (inactive).

With `Fc1ccc(-c2nn(-c3ccccc3Cl)c3c2cnc2ccccc23)cc1`, the activity change, negative = inhibition is -6.36% (inactive).

In the case of `COc1ccccc1CNS(=O)(=O)CC12CCC(CC1=O)C2(C)C` (stereo not given), the activity change, negative = inhibition is 6.14% (inactive).

`CCOc1ccc(CCNC(=O)CN(c2ccc(C)cc2)S(=O)(=O)N(C)C)cc1OCC`: the activity change, negative = inhibition was -14.8% (inactive).

For the molecule `Cc1ccc(-c2noc(CNC(=O)c3ccoc3C)n2)cc1`, the activity change, negative = inhibition was -11.6% (inactive).

Turning to `Cc1cccc(C(=O)NCCc2nc3ccccc3n2Cc2ccccc2Cl)c1`, the activity change, negative = inhibition was 3.18% (inactive).

Consider `CCc1cc2c(cc(C(=O)OC)n2Cc2nc(-c3ccc(C)cc3)oc2C)s1`, for which the activity change, negative = inhibition is 4.7% (inactive).

For `Cc1ccc(NS(=O)(=O)c2ccc(C)c(NC(=O)COc3ccc4ccccc4c3)c2)c(C)c1`, the activity change, negative = inhibition is -81.5% (active).

In the case of `COc1c(Cl)cc(C(=O)N(Cc2ccccc2F)C2CCS(=O)(=O)C2)cc1Cl` (stereo not given), the activity change, negative = inhibition is -5.18% (inactive).

For `O=C(C1CC1)N1CCc2cc(Br)cc(S(=O)(=O)N3CCN(c4ccccc4F)CC3)c21`, the activity change, negative = inhibition is 6.64% (inactive).

As for `OC(COc1ccc(CN2CCSCC2)cc1)CN1CCCCC1` (stereo not given), the activity change, negative = inhibition was 0% (inactive).

Take `Cc1cc(C)c(NC(=O)Cn2c(SCC(=O)NCc3ccccc3)nc3ccccc32)c(C)c1`: the activity change, negative = inhibition was -0.705% (inactive).

With `Cc1cc(N=CC2=C(O)CCCC2=O)no1`, the activity change, negative = inhibition is 2.05% (inactive).

On to `Cc1ccc2oc(C(=O)Nc3ccc(S(=O)(=O)N4CCCCCC4)cc3)cc(=O)c2c1`, for which the activity change, negative = inhibition is 5.06% (inactive).

For `CCOC(=O)c1cccc(NC(=O)c2cc(CN3CCCC3)on2)c1`, the activity change, negative = inhibition was 88.3% (inactive).

Turning to `C#CCOc1ccccc1/C=C1/C(=O)ON=C1C`, the activity change, negative = inhibition was 52.7% (inactive).

Regarding `CCN(CC)S(=O)(=O)c1nnc(NC(=O)COc2ccccc2Cl)s1`, the activity change, negative = inhibition is -5.69% (inactive).

For the molecule `CCc1ccccc1NC(=O)CSc1nc(C)c(C(=O)Nc2ccccc2)c(-c2ccc(Cl)cc2)c1C#N`, the activity change, negative = inhibition is -35.3% (inactive).

As to `COc1ccc(C2c3ccc(O)cc3Oc3ncn(CCCO)c(=N)c32)cc1OC` (stereo not given), the activity change, negative = inhibition is 0% (inactive).

For the molecule `COc1cccc(C2C(C(=O)Nc3ccc(C)cc3C)=C(C)Nc3c(C(=O)Nc4ccccc4)cnn32)c1` (stereo not given), the activity change, negative = inhibition is -31.3% (inactive).

Consider `O=C(CCc1nnc2ccc(NCCCN3CCCC3=O)nn12)NCc1ccccc1Cl`, for which the activity change, negative = inhibition was 0% (active).

Regarding `Cc1cccc(N2CCN(C(=O)c3cc4c(=O)[nH]c5ccccc5c4n3C)CC2)c1C`, the activity change, negative = inhibition is -65.2% (active).

With `COc1ccc(OCC(=O)Nc2cc(C)c(Cl)cc2OC)c([N+](=O)[O-])c1`, the activity change, negative = inhibition was -64.3% (active).

Regarding `Cc1cccn2c(=O)c(C(=O)NC(C)c3ccccc3)cnc12` (stereo not given), the activity change, negative = inhibition is -18.5% (inactive).

As to `COc1ccc(-c2cn3nc(N4CCC(C(=O)Nc5cccc(C)c5C)CC4)sc3n2)cc1`, the activity change, negative = inhibition was 0% (inactive).

Turning to `COc1ccc(CNC(=O)Cc2coc3ccc(C(C)C)cc23)cc1`, the activity change, negative = inhibition was -6.28% (inactive).

In the case of `C/C(=N/NC(=O)c1ccc(Br)o1)c1ccc(C)o1`, the activity change, negative = inhibition was 80.2% (inactive).

Take `COc1ccc(CNC(=O)c2cc3c(-c4ccccc4F)nn(C)c3s2)c(OC)c1`: the activity change, negative = inhibition was -64.7% (active).

`Cn1c(=O)nc2n(-c3ccc(Br)cc3)c3cccc(Cl)c3cc-2c1=O`: the activity change, negative = inhibition is -1.09% (inactive).

For `CCn1cc(C(=O)N2CCN(c3cc(Cl)ccc3C)CC2)c(=O)c2cc(S(=O)(=O)N3CCCC3)ccc21`, the activity change, negative = inhibition is -11.4% (inactive).

Consider `COC(C(=O)Nc1ccc(S(=O)(=O)Nc2ccc(C)c(C)c2)cc1)c1ccccc1` (stereo not given), for which the activity change, negative = inhibition was -97.3% (active).

For `O=C(NNC(=O)C(O)c1ccccc1)NC1CCCCC1` (stereo not given), the activity change, negative = inhibition is -11.7% (inactive).

For the molecule `O=C(CSc1ncc(CO)n1Cc1ccc(F)cc1)NCc1ccco1`, the activity change, negative = inhibition is -7.64% (inactive).

As to `COc1ccccc1Cc1nc2ccccc2nc1SCC(=O)N1CCCc2ccccc21`, the activity change, negative = inhibition is 8.07% (inactive).

In the case of `C/C(=N\NC(=O)Cc1ccccc1[N+](=O)[O-])c1cccnc1`, the activity change, negative = inhibition was 44.6% (inactive).
